Assay results published in PubChem BioAssay (Tox21).
Where “and” joins values, the source holds several entries; their conditions need not be identical. Equal entries are not always repeated. Records with an inconclusive call do not appear. Where a call stands in place of a potency, no number is given. A structure can be active in one record and inactive in another. Calls of active or inactive are those of the source. Calls come from the whole dose curve; as a rule, active = well fitted curve in the direction sought with a large enough effect in the repeat runs; inconclusive = weak or mixed curves; inactive = no such curve, though single readings can be large; an effect the other way counts as inactive or inconclusive.

test: qHTS RealTime-Glo MT Cell Viability Assay in HepG2 cells - 40 hour (AID 1224870); details: RealTime-Glo luminescence; series mostly up to 76.8 µM; activity change, negative = cytotoxic: at the top concentration; note: nearly all actives have a fitted effect of over 50% in size
Procedure, shortened: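 Real-time viability: cells seeded at 600 per well together with NanoLuc and cell-permeant prosubstrate, compounds added after 5 h incubation. Luminescence tracked at 0, 8, 16, 24, 32 and 40 h of exposure.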
Potency is the fitted concentration of half-maximal effect.

Compound	Potency	activity change, negative = cytotoxic
O=C(O)c1cc(=O)[nH]c(=O)[nH]1	inactive	
COc1cc([C@H]2Oc3cc([C@H]4Oc5cc(O)cc(O)c5C(=O)[C@@H]4O)ccc3O[C@@H]2CO)ccc1O	inactive	
CC1=CC(C)(C)Nc2ccccc21	inactive	
COCCOCCOCCO	inactive	
O=C1CCc2ccccc2O1	inactive	
O=[Se](O)O	21.9 µM (active)	2.31% [at 15.8 µM] (inactive)
FC(F)(F)C(Cl)Br (centres undefined)	inactive	
C=CCOC(=O)C(=C)C	inactive	
C=CC(=O)OCCCC	inactive	
C[C@]12C=CC(=O)C=C1CC[C@H]1[C@@H]3C[C@@H](O)[C@](O)(C(=O)CO)[C@@]3(C)C[C@H](O)[C@@]12F	inactive	
O=C(O)c1ccc(O)cc1	inactive	
CC(=O)Oc1ccc(C(c2ccc(OC(C)=O)cc2)c2ccccn2)cc1	inactive	
CCO[Si](CCCNC(N)=O)(OCC)OCC	inactive	
CCCCCC=O	inactive	
IC(I)I	21.8 µM (active) and 4.9 µM (active)	
CN1CCOCC1	inactive	
COC(=O)C(C)Oc1ccc(Oc2ncc(C(F)(F)F)cc2Cl)cc1 (centres undefined)	inactive	
OCCNCCO	inactive	
NCCOCCO	inactive	
Cc1ccc(C(C)(C)C)c(O)c1	inactive	

Compound	Potency	activity change, negative = cytotoxic
CC(C)=CCO	inactive	
CC(=O)Oc1c(C)c(C)c2c(c1C)CC[C@@](C)(CCC[C@H](C)CCC[C@H](C)CCCC(C)C)O2	inactive	
Oc1c(Cl)ccc(Cl)c1Cl	inactive	
O=C(O)CCCCCCCCCCCC(=O)O	inactive	
c1ccc2c(c1)ccc1ncccc12	inactive	
CCC(=O)O[C@H]1[C@H](O[C@@H]2[C@@H](C)[C@H](O[C@H]3C[C@@](C)(OC)[C@@H](O)[C@H](C)O3)[C@@H](C)C(=O)O[C@H](CC)[C@@](C)(O)[C@H](O)[C@@H](C)C(=O)[C@H](C)C[C@@]2(C)O)O[C@H](C)C[C@@H]1N(C)C	inactive	
c1ccc2c(c1)[nH]c1ccccc12	inactive	
OC[C@@H](O)[C@@H](O[C@@H]1O[C@H](CO)[C@H](O)[C@H](O)[C@H]1O)[C@H](O)[C@@H](O)CO		0.697% [at 35.3 µM] (inactive)
C=C1C[C@H]2[C@@H]3C=C(C)C4=CC(=O)CC[C@]4(C)[C@H]3CC[C@]2(C)[C@@]1(OC(C)=O)C(C)=O	inactive	
Cc1ccc([N+](=O)[O-])c(C)c1	inactive	
O=C1OC2(c3ccccc31)c1cc(I)c(O)c(I)c1Oc1c2cc(I)c(O)c1I	24.6 µM (active) and 12.4 µM (active) and 29.8 µM (active)	
CC(=O)[C@H]1CC[C@H]2[C@@H]3CC=C4C[C@@H](O)CC[C@]4(C)[C@H]3CC[C@]12C	inactive	
O=S1(=O)CCCO1	inactive	
CN(C)C	inactive	
ClC/C=C/CCl	inactive	
[O-]/[N+](=N\O)c1ccccc1	inactive	
CCCCCC1C(=O)CCC1CC(=O)OC (centres undefined)	inactive	
Cc1ccc(S(=O)(=O)NCl)cc1	inactive	
CCCCCCCCCCCCCO	inactive	

test: A CellTox Green Cytotoxicity Assay to monitor cytotoxicity in HEK293 cells - 40 hour (AID 1224871); details: CellTox Green fluorescence; series mostly up to 76.8 µM; cytotoxicity increase: at the top concentration; note: nearly all actives have a fitted effect of over 45% in size
Procedure, shortened: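 HEK293 cells premixed with CellTox Green dye were seeded at 600 cells/well and left 5 h at 37 C/5% CO2 before pin transfer of 23 nL compound in DMSO. Fluorescence from dye bound to dead-cell DNA was read during 40 h treatment.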

Compound	Potency	cytotoxicity increase
O=C(O)c1cc(=O)[nH]c(=O)[nH]1	inactive	
COc1cc([C@H]2Oc3cc([C@H]4Oc5cc(O)cc(O)c5C(=O)[C@@H]4O)ccc3O[C@@H]2CO)ccc1O	inactive and 16.9 µM (active)	
COCCOCCOCCO	inactive	
O=C1CCc2ccccc2O1	inactive	
O=[Se](O)O	30.9 µM (active)	-7.57% [at 15.8 µM] (inactive)
FC(F)(F)C(Cl)Br (centres undefined)	inactive	
C=CCOC(=O)C(=C)C		-8.39% (inactive)
C=CC(=O)OCCCC	inactive	
C[C@]12C=CC(=O)C=C1CC[C@H]1[C@@H]3C[C@@H](O)[C@](O)(C(=O)CO)[C@@]3(C)C[C@H](O)[C@@]12F	inactive	
O=C(O)c1ccc(O)cc1	inactive	
CC(=O)Oc1ccc(C(c2ccc(OC(C)=O)cc2)c2ccccn2)cc1	inactive	
CCO[Si](CCCNC(N)=O)(OCC)OCC	inactive	
CCCCCC=O	inactive	
IC(I)I	inactive	
CN1CCOCC1	inactive	
COC(=O)C(C)Oc1ccc(Oc2ncc(C(F)(F)F)cc2Cl)cc1 (centres undefined)	inactive	
OCCNCCO	inactive	
NCCOCCO	inactive	
Cc1ccc(C(C)(C)C)c(O)c1	23.8 µM (active) and 24.5 µM (active)	

Compound	Potency	cytotoxicity increase
CC(C)=CCO	inactive	
CC(=O)Oc1c(C)c(C)c2c(c1C)CC[C@@](C)(CCC[C@H](C)CCC[C@H](C)CCCC(C)C)O2	inactive	
Oc1c(Cl)ccc(Cl)c1Cl	inactive	
O=C(O)CCCCCCCCCCCC(=O)O	27.1 µM (active) and inactive	
c1ccc2c(c1)ccc1ncccc12	inactive	
CCC(=O)O[C@H]1[C@H](O[C@@H]2[C@@H](C)[C@H](O[C@H]3C[C@@](C)(OC)[C@@H](O)[C@H](C)O3)[C@@H](C)C(=O)O[C@H](CC)[C@@](C)(O)[C@H](O)[C@@H](C)C(=O)[C@H](C)C[C@@]2(C)O)O[C@H](C)C[C@@H]1N(C)C	28.9 µM (active) and inactive	
c1ccc2c(c1)[nH]c1ccccc12	inactive	
OC[C@@H](O)[C@@H](O[C@@H]1O[C@H](CO)[C@H](O)[C@H](O)[C@H]1O)[C@H](O)[C@@H](O)CO	inactive	
C=C1C[C@H]2[C@@H]3C=C(C)C4=CC(=O)CC[C@]4(C)[C@H]3CC[C@]2(C)[C@@]1(OC(C)=O)C(C)=O	inactive	
Cc1ccc([N+](=O)[O-])c(C)c1	24.6 µM (active) and inactive	
O=C1OC2(c3ccccc31)c1cc(I)c(O)c(I)c1Oc1c2cc(I)c(O)c1I	11.8 µM (active) [middle of 4 runs]	
CC(=O)[C@H]1CC[C@H]2[C@@H]3CC=C4C[C@@H](O)CC[C@]4(C)[C@H]3CC[C@]12C	inactive	
O=S1(=O)CCCO1	inactive	
CN(C)C		-9.81% (inactive)
ClC/C=C/CCl	inactive	
[O-]/[N+](=N\O)c1ccccc1	inactive	
CCCCCC1C(=O)CCC1CC(=O)OC (centres undefined)	inactive	
Cc1ccc(S(=O)(=O)NCl)cc1	inactive	
CCCCCCCCCCCCCO	inactive	
